Assay outcomes (PubChem)
TbPYK inhibitor: T. brucei pyruvate kinase inhibition; actives 0.12% (n = 410,000); Q57TT1; AID 624173; Potency, µM (titrated, usually from 76.8 µM), for the others: at the highest dose activity, negative = inhibition, usual class: inhibitors; TbPYK enzyme, Kinase-Glo Plus ATP luminescence, 45 min; further: nearly all actives have a fitted effect of over 50% in size
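Enzyme and substrate buffer are dispensed first and compound is pin-transferred. ADP at 130 uM final then starts the reaction, which runs 45 min at room temperature. Detection reagent is added for 10 min before luminescence is imaged.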
RE007 growth inh: less growth of the S. pombe RE007 Vpr strain; Potency, µM (series often up to 92.2 µM), for the others: top-dose activity change, negative = less growth, most hits filed as inhibitors; AID 651644; actives 0.21% (n = 360,000); S. pombe RE007 Vpr strain, BacTiter-Glo ATP luminescence, 24 h; active means well fitted falling curve with a large enough effect; inconclusive means small, poorly fitted or top-dose-only effect; inactive means no such curve, though single readings can be large or run the other way; further: nearly all actives have a fitted effect of over 50% in size
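Fission yeast strain RE007, carrying one chromosomally integrated HIV-1 vpr copy, was seeded at OD 0.01 in PMG+AL medium with 23 nL pinned compound. After 24 h at 30 °C and 99% humidity, viability was read by BacTiter-Glo luminescence.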
LmPK inhibitor: LmPK (Leishmania mexicana) enzyme inhibition; Q27686; purified LmPK, Kinase-Glo ATP luminescence, 1 h; Potency, µM (top dose mostly 57.5 µM), without a hit: at the top dose activity change, negative = inhibition, usual class: inhibitors; actives 0.37% (n = 290,000); AID 1721
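Purified LmPK (0.1 nM) with 0.5 mM PEP and 0.1 mM ADP in imidazole buffer pH 7.2 with MgCl2/KCl, 1 h at room temperature. ATP formed was read by luciferase luminescence and normalized to no-enzyme and uninhibited controls.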
Sm TGR inh: S. mansoni TGR enzyme inhibition; Q962Y6; purified TGR, DTNB reduction, TNB absorbance 405 nm; Potency, µM (doses to about 114 µM), inactives show at the highest dose activity change, negative = inhibition, actives largely listed as inhibitors; actives 3% (n = 360,000); further: nearly all actives have a fitted effect of over 60% in size
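TGR 20 nM + NADPH 100 uM (dispensed conc.), cpd preinc 15 min RT; start with NADPH (500 uM addition) then DTNB (15 mM addition). Kinetic TNB absorbance, 405 nm filter. Four-parameter Hill fit across titration.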
Giardia FBPA inh-1: Giardia lamblia aldolase inhibition. actives 0.71% (n = 290,000). purified Giardia FBPA. A8B2U2. AID 2451. Potency, µM (top dose mostly 59.6 µM), for inactives: top-dose activity, negative = inhibition, hits mostly inhibitors; further: nearly all actives have a fitted effect of over 55% in size
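40 nM FBPA preincubated 10 min at RT with compound (up to 57.5 uM final), then substrate plus GAPDH/TPI/NAD/arsenate coupling and diaphorase/resazurin added. Fluorescence read after 20 min at RT, 525/598 nm.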
Giardia growth: inhibitors of Giardia lamblia growth; shares compounds with Giardia FBPA inh-1; Giardia lamblia trophozoite growth inhibition; Potency, µM (titrated, usually from 57.5 µM), inactives show top-dose activity change, negative = inhibition, most hits filed as inhibitors; actives 5% (n = 1,500); AID 2785;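 further: trophozoites exposed to compound for 48 h at 37 °C; nearly all actives have a fitted effect of over 70% in size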
Mammalian tox: toxic to mammalian cells in Giardia aldolase counter-screen; mammalian cell viability counter-screen, qHTS; Potency, µM (titrated, usually from 57.5 µM), without a hit: at the top dose viability change, negative = toxicity, most hits filed as inhibitors; shares compounds with Giardia FBPA inh-1; AID 2786; actives 4% (n = 1,500);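 further: Chinese hamster ovary cells used as mammalian cytotoxicity surrogate; viability measured as cellular ATP by luminescence; compound exposure lasted 48 h before reading; nearly all actives have a fitted effect of over 60% in size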
Giardia FBPA inh-2: confirmation of Giardia fructose-bisphosphate aldolase inhibitors; shares compounds with Giardia FBPA inh-1; purified Giardia aldolase enzyme activity, qHTS; Potency, µM (doses to about 57.5 µM), for inactives: at the highest dose activity change, negative = inhibition, usual class: inhibitors; actives 5% (n = 1,500); AID 2787; further: nearly all actives have a fitted effect of over 45% in size
Rabbit aldolase: selectivity test for Giardia aldolase inhibitors: rabbit aldolase; shares compounds with Giardia FBPA inh-1; Rabbit muscle FBPA enzyme inhibition, selectivity counter-screen; Potency, µM (highest dose often 57.5 µM), inactives show at the top dose activity, negative = inhibition, hits mostly inhibitors; actives 4% (n = 1,500); further: nearly all actives have a fitted effect of over 60% in size
Target sequence (P00883 whole entry, looked up): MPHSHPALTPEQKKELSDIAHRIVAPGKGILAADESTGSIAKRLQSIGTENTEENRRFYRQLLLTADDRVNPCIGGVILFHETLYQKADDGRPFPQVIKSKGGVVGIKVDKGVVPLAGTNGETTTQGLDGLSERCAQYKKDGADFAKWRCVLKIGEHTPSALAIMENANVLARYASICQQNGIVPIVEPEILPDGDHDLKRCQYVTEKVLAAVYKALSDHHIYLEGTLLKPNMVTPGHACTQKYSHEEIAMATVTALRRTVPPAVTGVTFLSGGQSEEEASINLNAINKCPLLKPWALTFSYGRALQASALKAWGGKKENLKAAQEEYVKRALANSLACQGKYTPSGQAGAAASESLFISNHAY
GAPDH counter: GAPDH inhibition flagged for Giardia aldolase hits; shares compounds with Giardia FBPA inh-1; GAPDH coupling enzyme counterscreen, biochemical, qHTS; Potency, µM (titrated, usually from 57.5 µM), for the others: top-dose activity change, negative = inhibition, most hits filed as inhibitors; actives 6% (n = 1,500); AID 2795; further: nearly all actives have a fitted effect of over 55% in size
Numbers without * were called inactive; u = inconclusive; x = no result given; [ ] = another dose, or the depositor's remark. The list is not random: actives were taken first. Their share in the collection is about 3.3%. Unless noted, the call rests on the fitted dose curve; in most records, active means well fitted curve in the direction sought with a large enough effect; inconclusive means small, poorly fitted or top-dose-only effect, or another doubt; inactive means no such curve, though single readings can be large; an effect the other way counts as inactive or inconclusive. On the % scale 0 is the no-effect control and ±100 the full control effect; potency means the concentration at half of the fitted maximal effect.

SMILES	TbPYK inhibitor	RE007 growth inh	LmPK inhibitor	Sm TGR inh	Giardia FBPA inh-1	Giardia growth	Mammalian tox	Giardia FBPA inh-2	Rabbit aldolase	GAPDH counter
COC(=O)C1=C(O)/C(=C\c2cc(C)n(-c3ccccc3F)c2C)N=C1C	-17%	0%	-1%	25µM*	13µM*	-14%	-2%	-18%	-22%	-26%
NC(=O)CN(C/C=C/c1ccccc1)C/C=C/c1ccccc1	16%	-9%	2%	-2%	28µM*	-11%	3%	-1%	2%	6%
O=C(NN1C(=O)/C(=C/c2ccc(O)c(O)c2)SC1=S)c1ccccc1	u	-24%	-17%	6%	14µM*	-4%	-9%	-20%	-25%	0%
CCCN(CCC)C(=O)Cn1c(=O)n(-c2ccc(OC)cc2)c(=O)c2ccc(C(=O)NCc3ccc(C)cc3)cc21	0%	x	x	-2%	x	x	x	x	x	x
N[C@@H](CSS(=O)(=O)O)C(=O)O	x	x	x	x	u	-11%[38.3 µM]	9%	22µM*	14µM*	22µM*
CC1(c2ccc(Cl)cc2)NC(=O)N(CC(=O)Nc2cccnc2Cl)C1=O (configuration not stated)	-4%	-10%	x	0%	x	x	x	x	x	x
N#Cc1ccc(C(=O)NC2=NCCS2)cc1	-1%	-2%	1%	14%	6%	x	x	x	x	x
Cc1ccc(NC(=O)CN(C)C(=O)c2ccccn2)cc1	-3%	-10%	x	1%	x	x	x	x	x	x
O=C(O)CSc1c(O)c2ccccc2[nH]c1=O	-15%	-15%	0%	x	18µM*	u	1%	-18%	-20%	-18%
Cc1cccc(C(=O)NCCCNC(=O)c2cccnc2)c1	0%	-23%	1%	2%	0%	x	x	x	x	x
COc1ccc(NCc2ccccc2[N+](=O)[O-])cc1OC	-18%	-21%	3%	-24%	u	x	x	x	x	x
Cc1nn2c(=O)cc(COC(=O)c3ccc(F)cc3)nc2s1	-7%	x	x	-4%	x	x	x	x	x	x
COc1cc(C2Nc3cccc4cccc(c34)N2)cc(OC)c1O	-4%	-20%	-18%	u	u	x	x	x	x	x
O=C(CNCc1ccccc1)Nc1cccc(Cl)c1Cl	5%	-4%	4%	4%	16µM*	17%	0%	2%	-3%	9%
C=CCN=c1scc(C)n1/N=C/c1ccc(O)c(O)c1	u	-13%	0%	u	22µM*	8%	-19%	-25%	-29%	-18%
Cc1cccc(N=Nc2ccc(O)c3ncccc23)c1	-19%	u	-11%	-11%	x	x	x	-20%	-18%	-13%
Brc1cccc(OCCCCn2cncn2)c1	14%	-4%	-11%	3%	28µM*	13%	15%	0%	0%	8%
COc1cc(/C=C2\SC(=O)N(CC(=O)Nc3cccc(C)c3)C2=O)cc([N+](=O)[O-])c1O	-6%	-3%	-10%	-7%	-5%	x	x	x	x	x
